ERa SRC1 inh: ERα–SRC-1 coactivator interaction inhibitors, primary screen, biochemical, TR-FRET, ERα LBD, estradiol-bound; Estrogen receptor (Homo sapiens), P03372; TR-FRET ER-alpha LBD / SRC-1 peptide; inhibition, % at 25.6 µM; 86,000 compounds, 1.7% hits; AID 629, 2007; in the data active = inhibition above about 50%;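 also: 0% = receptor plus peptide control and 100% = peptide only without receptor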
Target sequence (P03372 whole entry, looked up, the tested form may be a part): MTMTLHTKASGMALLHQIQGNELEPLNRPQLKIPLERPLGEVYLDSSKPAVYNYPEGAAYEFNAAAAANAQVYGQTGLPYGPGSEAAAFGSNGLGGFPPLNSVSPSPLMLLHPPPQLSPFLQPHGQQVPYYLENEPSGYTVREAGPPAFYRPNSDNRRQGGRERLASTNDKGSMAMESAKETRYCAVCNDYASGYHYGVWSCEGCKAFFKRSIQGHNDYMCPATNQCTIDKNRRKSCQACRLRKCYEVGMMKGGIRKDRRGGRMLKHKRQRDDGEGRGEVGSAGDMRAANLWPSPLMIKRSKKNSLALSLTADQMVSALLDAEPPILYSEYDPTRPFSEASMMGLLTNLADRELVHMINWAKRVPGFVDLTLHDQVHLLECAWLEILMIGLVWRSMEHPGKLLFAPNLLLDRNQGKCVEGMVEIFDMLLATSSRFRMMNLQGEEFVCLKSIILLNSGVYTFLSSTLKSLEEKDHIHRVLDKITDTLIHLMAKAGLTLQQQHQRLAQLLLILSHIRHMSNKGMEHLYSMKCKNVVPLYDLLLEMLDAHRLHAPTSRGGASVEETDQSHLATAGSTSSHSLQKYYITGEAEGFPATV
ERb SRC1 inh: inhibitors of ERβ-SRC1 coactivator interaction, primary screen, biochemical, TR-FRET, ERβ LBD, SRC-1 peptide; Estrogen receptor beta (Homo sapiens), Q92731; TR-FRET ER-beta LBD / SRC1-Cy5 peptide binding; receptor agonist-loaded with 1 µM estradiol; inhibition, % at 25.6 µM; 86,000 compounds, 1.3% hits; AID 633, 2007;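 active = compounds whose percent inhibition of the receptor-coactivator binding signal exceeds about 50% in the single-dose screen, limit read from the data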;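 also: 0% = receptor plus peptide wells without compound and 100% = peptide-only wells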
PTPN22 act: LYP phosphatase activators, primary screen, biochemical, DiFMUP fluorescence, 2 µM | Tyrosine-protein phosphatase non-receptor type 22 (Homo sapiens), Q9Y2R2 | recombinant LYP; 0 = plate median, 100 = signal doubled | activation, % at 2 µM | 96,000 compounds, 0.11% hits | AID 697, 2007;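 active = activation at 2 µM above a set limit, the mean plus 5 SD, cut at about 37% in these data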
FAK inh: FAK kinase inhibitors, primary screen, biochemical; AID 727, 2007; inhibition, %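 (tested at 7 µM)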; biochemical FAK kinase activity assay; Focal adhesion kinase 1 (Homo sapiens), Q05397; 97,000 compounds, 0.84% hits; in the data active = inhibition above about 19%;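 also: 0% = DMSO and 100% = reference compound high control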
PTPN22 inh 2: PTPN22 phosphatase inhibitors, primary screen, biochemical, DiFMUP fluorescence, 2 µM. recombinant LYP catalytic domain. inhibition, % at 2 µM. 96,000 compounds, 0.21% hits;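 active = inhibition at 2 µM at or above a set limit, the screen mean plus 3 SD, cut at about 24% in these data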;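 also: 0% = DMSO with enzyme and 100% = enzyme fully blocked by orthovanadate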
ERa SRC1 pot: enhancers of ERα–SRC-1 coactivator binding, primary screen, biochemical, TR-FRET, ERα LBD, low estradiol; Estrogen receptor (Homo sapiens), P03372; TR-FRET ERalpha-LBD/SRC-Cy5 coactivator binding, 2 h; 100 = basal binding, no effect; coactivator binding (% of control), % at 25.6 µM; 86,000 compounds, 1.3% hits; AID 639, 2007; in the data active = activity above about 200%;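 also: binding measured in presence of low estradiol as agonist stimulus; 0% = peptide alone without receptor and 100% = receptor with peptide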
Active calls of the source: *; / = no result shown; [ ] = remark or other dose. Rows were chosen to be rich in hits. Some 3.4% of all compounds tested hit in one or more screens of this group.

SMILES	ERa SRC1 inh	ERb SRC1 inh	PTPN22 act	FAK inh	PTPN22 inh 2	ERa SRC1 pot
COc1cccc(/C=C2\N=C(SC)SC2=O)c1OC	-2	2	/	/	/	108
COc1ccccc1NC(=O)Cn1nc(-c2ccc(Cl)cc2)c2ccccc2c1=O	16	20	-2	-1	4	111
Cc1ccc(S(=O)(=O)Cc2ccc(C(=O)N3CCN(Cc4ccccc4)CC3)o2)cc1	61*[fluorescence artefact?]	58*	/	/	/	85
CCOC(=O)N1CCc2c(sc3c2C(=O)NC(c2ccc(-c4ccc(Cl)cc4)o2)N3)C1 (configuration not stated)	79*	56*[fluorescence artefact?]	/	/	/	16
O=C(CSc1ncnc2c1oc1ccccc12)NC1CCCCC1	56*[fluorescence artefact?]	51*[fluorescence artefact?]	6	-4	-10	289*[fluorescence artefact?]
CCC(CC)C(=O)Nc1cccc(C(=O)c2ccccc2)c1	30	25	12	5	-9	77
COc1ccc(-c2noc(CSc3nc(-c4ccccc4)cc(=O)[nH]3)n2)cc1	-2	15	-8	1	7	242*[fluorescence artefact?]
CCOc1ccccc1C1C(C#N)=C(N)Nc2onc(-c3ccccc3)c21 (configuration not stated)	-4	1	4	-1	-5	378*
Cc1cc(C(=O)COC(=O)c2ccccc2O)c(C)n1Cc1cccs1	/	/	4	0	-3	/
O=S(=O)(c1ccc(Cl)cc1)n1nnc2ccccc21	7	-10	21	0	-19	95
O=C(O)c1ccc2c(c1)OCCO2	77*[fluorescence artefact?]	3	-1	2	2	110
Cc1onc(-c2ccccc2)c1C(=O)Nc1cccc2nsnc12	36	22	-8	-5	7	266*
CC(=O)Nc1nonc1NC(=O)c1ccc(C(C)(C)C)cc1	1	0	-59	-1	58*	103
O=C(CCN1C(=O)c2ccccc2C1=O)Nc1ccc(F)cc1	85*[fluorescence artefact?]	-2	-3	-6	7	118
COc1ccc2c(c1)c(=O)oc1cc(OCC(=O)N3CCCC(C)C3)ccc12 (configuration not stated)	36	48	-11	5	7	132
CCN(CC)S(=O)(=O)c1ccc(C(=O)NCc2ccc(C)cc2)cc1	-8	62*	16	-3	-12	105
CCC(C)NC(=O)CSc1ncccc1C(=O)O (configuration not stated)	1	-8	6	-3	-3	99
CN1CCN(c2ccccc2NC(=O)c2cc(Br)ccc2Cl)CC1	82*[fluorescence artefact?]	45	-8	0	10	18
CC1CCCC(C)N1C(=O)Cc1ccccc1 (configuration not stated)	-3	-8	2	-2	-1	81
CN1CCN(C(=O)CSc2nc(-c3cccs3)ccc2C#N)CC1	46	43	-13	-4	16	81
Cc1ccc(C)c2[nH]c(=O)c(C(c3nnnn3Cc3ccccc3)N3CCc4ccccc4C3)cc12 (configuration not stated)	51*[fluorescence artefact?]	50	10	1	-9	294*[fluorescence artefact?]
Cc1nn2c([nH]c(=O)c3ccccc32)c1C=O	-1	-5	-2	2	5	135
Clc1ccc(C2=C3CCCCn4c(-c5ccccc5)c[n+](c43)C2)cc1	10	5	-24	-2	26*	55
CCCNC(=O)c1ccc(-c2nc3ccccc3s2)s1	54*	62*	6	3	-6	73
COc1ccc(/C=C(/C#N)c2cccnc2)cc1OC	4	13	/	/	/	108
SMILES	ERa SRC1 inh	ERb SRC1 inh	PTPN22 act	FAK inh	PTPN22 inh 2	ERa SRC1 pot
O=C1CC(N(CCc2ccccc2)C(=S)Nc2cc(Cl)ccc2Cl)C(=O)N1c1c(Cl)cccc1Cl (configuration not stated)	/	/	17	-8	-12	/
CN(C)CC(=O)N1c2ccccc2CCc2ccc(NC(=O)c3ccc(N)cc3)cc21	79*	69*[fluorescence artefact?]	-3	5	0	36
O=C(CSc1nnc(-c2cccc(Cl)c2)o1)Nc1ccc2c(c1)OCCO2	54*[fluorescence artefact?]	22	8	1	-9	145
Cc1ccc(/C=c2/sc3nnc(-c4ccccc4Cl)n3c2=O)o1	58*[fluorescence artefact?]	44	2	-1	-4	42
COc1ccc2oc(C(=O)OCC(=O)c3ccc4c(c3)OCCO4)c(C)c2c1	7	0	8	0	-8	229*
O=C(O)c1ccc(C(=O)c2ccc3c(c2)C(=O)N(Cc2ccco2)C3=O)cc1	-5	5	4	-1	-8	94
COc1cc(C2c3c(oc4ccc(Cl)cc4c3=O)C(=O)N2Cc2ccco2)cc(OC)c1OC (configuration not stated)	56*	44	/	/	/	23
c1coc(C2Nc3cccc4cccc(c34)N2)c1	74*[fluorescence artefact?]	78*[fluorescence artefact?]	1	3	-3	26
O=C(NCc1ccco1)c1ccc(Cn2c(=O)c3ccccc3n(Cc3cccc(Cl)c3)c2=O)cc1	67*[fluorescence artefact?]	50	6	2	-7	61
COc1ccc(N2CSC3=C(C#N)C(c4cc(OC)ccc4OC)CC(=O)N3C2)c(OC)c1 (configuration not stated)	-9	15	-1	-6	-1	84
O=C(COc1ccccc1C(=O)N/N=C\c1ccc(O)c(O)c1)N/N=C/c1ccc(O)c(O)c1	/	/	-28	2	32*	/
COCCn1c(C)cc(C(=O)CSc2ccc3ccccc3n2)c1C	/	/	6	1	-6	/
Clc1ccccc1-c1ccc(/C=N/n2cnnc2)o1	31	41	10	-4	-13	114
COc1ccc(C)cc1NC(=O)CN1CCN(C/C=C/c2ccccc2)CC1	/	/	-7	-3	6	/
Cc1ccc(C2NC(=O)c3c(sc4c3CCN(C)C4)N2)s1 (configuration not stated)	54*[fluorescence artefact?]	36	5	1	-9	29
Cc1cc(C)cc(NC(=S)NCCN2CCOCC2)c1	/	/	0	-7	6	/
O=C1CCCC(=O)C1=Cc1c[nH]c2ccccc12	/	/	-5	-1	8	/
CCOc1ccc(C2NC(=O)NC(C)=C2C(=O)OC)cc1C (configuration not stated)	-12	-7	8	2	-9	96
O=c1ccc(NS(=O)(=O)c2ccccc2)cn1Cc1ccc(Cl)c(Cl)c1	/	/	5	5	-2	/
O=C1c2cccnc2C(=O)N1Cc1ccccc1	-2	11	/	/	/	75
O=C(CN1CCN(S(=O)(=O)c2ccc(Cl)cc2)CC1)Nc1ccc2c(c1)OCCO2	-3	-8	5	-6	-5	120
CC(C)CCCC(C)NS(=O)(=O)Cc1ccccc1 (configuration not stated)	-7	-7	1	3	1	109
COc1cccc(-n2nnc3c(=O)n(Cc4c(F)cccc4Cl)cnc32)c1	44	20	-3	1	1	127
